The source of these data is PubChem BioAssay (EPA / NIEHS).

Broadly, the AC50 is the midpoint of the concentration-response curve, whichever way the signal moves.

Calls of active or inactive are those of the source. Rule for the calls, unless noted: active = hit-call score of the fitted dose curve at least 0.9, where 1 is the maximum; inconclusive = response in the unintended direction; inactive = score below 0.9.

The first experiment can be described thus: CPHEA_Stoker_NIS_Cytotoxicity: Cytotoxicity Assessment for CPHEA's Radioactive Iodide Uptake (RAIU) Assay for Sodium/Iodide Symporter (NIS) Inhibition, Stoker and Laws Labs (AID 2283897).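 For AC50: active means loss of ATP signal versus DMSO meaning cytotoxicity.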
Conditions: not given
An outline of the steps:
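Viability in hNIS-HEK293T-EPA cells is scored as a drop in luciferase-detected ATP following 2-hour room-temperature exposure (0.001–100uM; triplicate wells, three cell passages), with DMSO as negative control.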
In the case of `O=Cc1ccccc1C=O`, the result was inactive.

As to `CN(C)CCCN1c2ccccc2Sc2ccc(Cl)cc21`, the outcome was inactive. Same read-out and setting: the entry for `CCc1nc(N)nc(N)c1-c1ccc(Cl)cc1` is “inactive”; for `CCCCCCCCCCCCCCOS(=O)(=O)O` it is “inactive”; for `COc1ccc(OC(F)(F)F)cc1CN[C@H]1CCCN[C@H]1c1ccccc1` it is “inactive”.

As for `Cc1ccc(-c2cc(C(F)(F)F)nn2-c2ccc(S(N)(=O)=O)cc2)cc1`, the outcome was inactive.

Consider `CSc1ccc(Oc2ccc(S(N)(=O)=O)cc2CN(C)C)cc1C`, for which the outcome was inactive. Same read-out and setting: next, `CC(=O)O[C@]1(C(C)=O)CC[C@H]2[C@@H]3C=C(Cl)C4=CC(=O)[C@@H]5C[C@@H]5[C@]4(C)[C@H]3CC[C@@]21C`: “inactive”. On to `CCN(CC)CCOc1ccc(C(=C(Cl)c2ccccc2)c2ccccc2)cc1`, for which the AC50 was 9.92 µM (active).

As for `CCC(C)N(C)C(=O)c1cc2ccccc2c(-c2ccccc2Cl)n1` (configuration not stated), the outcome was inactive. For the compound `CC(COCC(C)OC(=O)c1ccccc1)OC(=O)c1ccccc1` (configuration not stated), the result was inactive.

With `CCCCCCC(C=O)=Cc1ccccc1`, the result was inactive. Consider `Cc1c(C)c2c(c(C)c1O)CCC(C)(COc1ccc(CC3SC(=O)NC3=O)cc1)O2` (configuration not stated), for which the AC50 is 12.5 µM (active). Consider `CC(=O)OCC(COC(C)=O)OC(C)=O`, for which the outcome was inactive.

As to `Cc1ccc(C(C)(C)C)c(O)c1`, the result was inactive. The same measure, in the same setting: next, `O=C(Oc1ccccc1)c1cccc(C(=O)Oc2ccccc2)c1`: “inactive”; `CCCCCCC(CCCCCCCCCCC(=O)OCC(COC(C)=O)OC(C)=O)OC(C)=O` (configuration not stated): “inactive”. Regarding `CN(C)C(=O)NC1(c2ccccc2)CCN(CCC[C@]2(c3ccc(Cl)c(Cl)c3)CCCN(C(=O)c3ccccc3)C2)CC1`, the outcome was inactive. Still for that read-out and setting: the entry for `O=C1OC(c2ccc(O)cc2)(c2ccc(O)cc2)c2ccccc21` is “inactive”.

A short description of a further experiment: CEETOX_H295R_11DCORT_noMTC: CeeTox H295R High-throughput Steroidogenesis Assay for 11-Deoxycortisol (11DCORT), maximum tolerated concentration (MTC) filtered results only (AID 2283911; active = hit-call score of the fitted dose curve at least 0.9, where 1 is the maximum; inactive = score below 0.9). To be noted: actives raise or lower the signal. The protocol:
CEETOX_H295R is a cell-based, multiplexed-readout assay that uses H295R, a human adrenal gland cell line, with measurements taken at 48 hours after chemical dosing in a 96-well plate.CEETOX_H295R_11DCORT_noMTC is one of 12 assay component(s) measured or calculated from the CEETOX_H295R assay (11 hormones and 1 viability assay). It is designed to make measurements of hormone induction, a form of inducible reporter, as detected with absorbance signals by HPLC-MS-MS technology. The concentrations for these components have not been pre-filtered for the maximum tolerated concentration (MTC) based on the MTT assay (_noMTC).Data from the assay component CEETOX_H295R_11DCORT_noMTC was analyzed into 1 assay endpoint. This assay endpoint, CEETOX_H295R_11DCORT_noMTC, was analyzed with bidirectional fitting relative to DMSO as the negative control and baseline of activity. Using a type of inducible reporter, gain or loss-of-signal activity using HPLC-MS-MS was used to understand synthesis of 11-Deoxycortisol in H295R cell line at 48hr of chemical exposure, without filtering concentrations for maximum tolerated concentration (MTC). To generalize the intended target to other relatable targets, this assay endpoint is annotated to the steroid hormone intended target family, where the subfamily is glucocorticoids.
Cell culture and media preparation procedures were conducted in accordance with OECD Test No. 456 guidelines, with minor modifications. H295R cells (ATCC CRL-2128) were expanded for 5 passages and frozen in batches in liquid nitrogen. […] For steroid quantification, media samples were shipped to OpAns, LLC (Durham, NC) on dry ice, and samples were thawed to room temperature prior to liquid-liquid extraction. […] Steroid hormones were separated by HPLC, eluted using a reverse phase C18 gradient with electrospray positive ionization, followed by quantification by tandem mass spectrometry (MS/MS). Data were acquired on a MassHunter Workstation Acquisition version B03.01 (Agilent Technologies, Inc.) and processed using MassHunter Quantitative Analysis for QQQ. Accuracy was determined for each hormone analyte from 3 standards to determine upper and lower limits of quantification (ULOQ and LLOQ, respectively) using a 7-point standard curve. Precision and accuracy of the extraction and quantification methods were calculated as the percent relative standard deviation (%RSD) of the spiked standards and percent spiked standard recovered, respectively. The goal was to achieve 100% accuracy (i.e., recover all spiked-in standard at quantification with minimal loss during run time) and good precision (i.e., have %RSD <15% to ensure reproducibility). Test medium was removed following chemical exposure, and cell viability was evaluated in the same wells by MTT. […]
For `Nc1nc(=S)c2[nH]cnc2[nH]1`, the AC50 was 44.7 µM (active). On the same count and under the same terms, next, `NC(=Nc1ccccc1)Nc1ccccc1`: 82.8 µM (active). With `O=C(Oc1ccccc1)c1cccc(C(=O)Oc2ccccc2)c1`, the call was inactive. Turning to `C=CCc1ccc(OC)c(OC)c1`, the result was inactive.

A further experiment is described as follows: CEETOX_H295R_OHPREG_noMTC: CeeTox H295R High-throughput Steroidogenesis Assay for OH-Pregnenolone (OHPREG), maximum tolerated concentration (MTC) filtered results only (AID 2283912; active = hit-call score of the fitted dose curve at least 0.9, where 1 is the maximum; inactive = score below 0.9). The settings on record: actives raise or lower the signal. In a few lines: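 H295R cells prestimulated 48 h with 10 uM forskolin, then exposed 48 h to compound (0.1% DMSO). 17alpha-hydroxypregnenolone in medium measured by MTBE extraction and HPLC-MS/MS; bidirectional fit vs DMSO, concentrations not MTT/MTC-filtered.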
As for `Nc1nc(=S)c2[nH]cnc2[nH]1`, the half-maximal activity concentration (AC50) is 72.9 µM (active). Consider `NC(=Nc1ccccc1)Nc1ccccc1`, for which the compound was classed as inactive.

`O=C(Oc1ccccc1)c1cccc(C(=O)Oc2ccccc2)c1`: the result was inactive.

On to `C=CCc1ccc(OC)c(OC)c1`, for which the call was inactive.
